Calls of active or inactive are those of the source. How the source made its calls: active means hit-call score of the fitted dose curve at least 0.9, where 1 is the maximum; inactive means score below 0.9.

This is an account of results in PubChem BioAssay (EPA / NIEHS).

Read-out in test [1]: Vascular endothelial growth factor receptor 2 (Homo sapiens) (UniProt P35968)
The test can be described thus: BSK_4H_VEGFRII: BioMAP Diversity Plus: 4H Assay for Vascular endothelial growth factor receptor 2 (VEGFR2) Biomarker Activity (AID 2283031).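 On AC50: cell-surface VEGFR2 protein level quantified by ELISA.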 Conditions: primary human endothelial cells (HUVEC); actives raise or lower the signal. The procedure, abridged: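 ELISA read-out of VEGFRII in primary human umbilical vein endothelium, taken 24 h after chemical treatment. Responses are expressed relative to DMSO, with bidirectional fitting.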

Read-out in test [2]: Human Leukocyte Antigen - DR isotype (HLADR), HLA-DRA (gene 3122)
As to the kind of experiment: BSK_BE3C_HLADR: BioMAP Diversity Plus: BE3C Assay for Human Leukocyte Antigen - DR isotype (HLADR) Biomarker Activity (AID 2283032). To be noted: primary human bronchial epithelial cells; actives raise or lower the signal. In a few lines:
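Human primary bronchial epithelial cells in the BE3C system were exposed to chemicals for 24 h, after which HLA-DR levels were quantified by ELISA. Activity was fitted bidirectionally, gain or loss of signal, against DMSO as negative control and baseline.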

Read-out in test [3]: Vascular cell adhesion molecule 1 (VCAM1), VCAM1 (gene 7412)
As to the kind of experiment: BSK_4H_VCAM1: BioMAP Diversity Plus: 4H Assay for Vascular cell adhesion molecule 1 (VCAM1) Biomarker Activity (AID 2283033).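 On outcome: cell-surface VCAM-1 protein measured by ELISA.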 To be noted: primary human endothelial cells (HUVEC); actives raise or lower the signal. The procedure, abridged:
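Primary human umbilical vein endothelial cells were exposed to chemicals for 24 h, after which VCAM-1 was quantified by ELISA. Responses were fitted bidirectionally against DMSO as negative control and activity baseline.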

Read-out in test [4]: Interferon-gamma inducible Protein 10 (IP10), CXCL10 (gene 3627)
As to the kind of experiment: BSK_BE3C_IP10: BioMAP Diversity Plus: BE3C Assay for Interferon-gamma inducible Protein 10 (IP10) Biomarker Activity (AID 2283034). Conditions: primary human bronchial epithelial cells; actives raise or lower the signal. In a few lines: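 Human primary bronchial epithelial cells were exposed to chemicals for 24 hours, after which IP-10 levels were measured by ELISA. Data were fitted bidirectionally against DMSO, which served as the negative control and activity baseline.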

Read-out in test [5]: Monokine induced gamma interferon (MIG), CXCL9 (gene 4283)
As to the kind of experiment: BSK_BE3C_MIG: BioMAP Diversity Plus: BE3C Assay for Monokine induced gamma interferon (MIG) Biomarker Activity (AID 2283035).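 Further: MIG protein measured by ELISA in BE3C cultures after 24 h of dosing.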 Conditions: primary human bronchial epithelial cells; actives raise or lower the signal. The procedure, abridged:
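Primary human bronchial epithelial cells treated for 24 h; MIG levels measured by ELISA, fitted bidirectionally versus DMSO. Parallel SRB total-protein staining assessed cytotoxicity.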

Read-out in test [6]: Transforming growth factor beta 1 (TGFb1), TGFB1 (gene 7040)
As to the kind of experiment: BSK_BE3C_TGFb1: BioMAP Diversity Plus: BE3C Assay for Transforming growth factor beta 1 (TGFb1) Biomarker Activity (AID 2283036). To be noted: primary human bronchial epithelial cells; actives raise or lower the signal. In a few lines:
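Human primary bronchial epithelial cells (BE3C system) were dosed with chemical and TGF-b1 levels measured by ELISA at 24 h. Activity was fitted bidirectionally relative to DMSO negative control as baseline.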

Read-out in test [7]: Plasminogen activator inhibitor-1 (PAI1), SERPINE1 (gene 5054)
As to the kind of experiment: BSK_BE3C_PAI1: BioMAP Diversity Plus: BE3C Assay for Plasminogen activator inhibitor-1 (PAI1) Biomarker Activity (AID 2283037). To be noted: primary human bronchial epithelial cells; actives raise or lower the signal. In a few lines:
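Human primary bronchial epithelial cells were exposed to chemical for 24 h, then PAI-1 was quantified by ELISA. Activity was fitted bidirectionally relative to the DMSO negative control baseline.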

Read-out in test [8]: urokinase plasminogen activator (uPA), PLAU (gene 5328)
The test can be described thus: BSK_BE3C_uPA: BioMAP Diversity Plus: BE3C Assay for urokinase plasminogen activator (uPA) Biomarker Activity (AID 2283038).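 Further: uPA protein level quantified by ELISA in cell cultures; uPA read one day after compound addition.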 Conditions: primary human bronchial epithelial cells; actives raise or lower the signal. The procedure, abridged: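 Bronchial epithelial cells (human, primary); chemical 24 h; uPA by ELISA; bidirectional fit vs DMSO. SRB (0.1%, after 10% TCA fixation, 560 nm) in parallel cultures for cytotoxicity.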

Read-out in test [9]: Urokinase-type plasminogen activator receptor (uPAR), PLAUR (gene 5329)
As to the kind of experiment: BSK_BE3C_uPAR: BioMAP Diversity Plus: BE3C Assay for Urokinase-type plasminogen activator receptor (uPAR) Biomarker Activity (AID 2283039).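 Further: cells exposed to compound for one day before measurement.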 To be noted: primary human bronchial epithelial cells; actives raise or lower the signal. The procedure, abridged: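 Primary human bronchial epithelial cells were dosed with chemical and harvested 24 h later; uPAR was quantified by ELISA. Activity was fitted bidirectionally against DMSO as negative control and baseline.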

Read-out in test [10]: Interleukin-6 (IL6), IL6 (gene 3569)
The test can be described thus: BSK_CASM3C_IL6: BioMAP Diversity Plus: CASM3C Assay for Interleukin-6 (IL6) Biomarker Activity for (AID 2283040). Conditions: primary human coronary artery smooth muscle cells; actives raise or lower the signal.

Read-out in test [11]: Tissue plasminogen activator (tPA), PLAT (gene 5327)
The test can be described thus: BSK_BE3C_tPA: BioMAP Diversity Plus: BE3C Assay for Tissue plasminogen activator (tPA) Biomarker Activity (AID 2283041).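 Further: tPA level quantified by ELISA one day after compound addition.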 To be noted: primary human bronchial epithelial cells; actives raise or lower the signal. The procedure, abridged:
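Human primary bronchial epithelial cells were dosed with chemical and tPA biomarker levels measured by ELISA 24 hours later. Activity was fitted bidirectionally against DMSO as negative control and baseline.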

Read-out in test [12]: Interleukin-8 (IL8), CXCL8 (gene 3576)
The test can be described thus: BSK_CASM3C_IL8: BioMAP Diversity Plus: CASM3C Assay for Interleukin-8 (IL8) Biomarker Activity (AID 2283042).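 Further: IL-8 protein level quantified by ELISA.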 To be noted: primary human coronary artery smooth muscle cells; actives raise or lower the signal.

Read-out in test [13]: Human Leukocyte Antigen - DR isotype (HLADR), HLA-DRA (gene 3122)
The test can be described thus: BSK_CASM3C_HLADR: BioMAP Diversity Plus: CASM3C Assay for Human Leukocyte Antigen - DR isotype (HLADR) Biomarker Activity (AID 2283043).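 Further: cell-surface HLA-DR protein level quantified by ELISA.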 Conditions: primary human coronary artery smooth muscle cells; actives raise or lower the signal.

Read-out in test [14]: Macrophage colony-stimulating factor (MCSF), CSF1 (gene 1435)
The test can be described thus: BSK_CASM3C_MCSF: BioMAP Diversity Plus: CASM3C Assay for Macrophage colony-stimulating factor (MCSF) Biomarker Activity (AID 2283044).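 Further: M-CSF protein amount quantified by ELISA after 24 h exposure.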 Conditions: primary human coronary artery smooth muscle cells; actives raise or lower the signal.

Read-out in test [15]: Low-density lipoprotein receptor (LDLR), LDLR (gene 3949)
The test can be described thus: BSK_CASM3C_LDLR: BioMAP Diversity Plus: CASM3C Assay for Low-density lipoprotein receptor (LDLR) Biomarker Activity (AID 2283045).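 Further: LDLR protein level on the cell surface quantified by ELISA.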 Conditions: primary human coronary artery smooth muscle cells; actives raise or lower the signal.

Read-out in test [16]: Monocyte Chemoattractant Protein-1 (MCP1), CCL2 (gene 6347)
As to the kind of experiment: BSK_CASM3C_MCP1: BioMAP Diversity Plus: CASM3C Assay for Monocyte Chemoattractant Protein-1 (MCP1) Biomarker Activity (AID 2283046).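 Further: MCP-1 level quantified by ELISA 24 h after dosing.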 To be noted: primary human coronary artery smooth muscle cells; actives raise or lower the signal.

The nature of test [17]: BSK_CASM3C_Proliferation: Cell Proliferation Assessment in the BioMAP Diversity Plus: CASM3C Assay (AID 2283047).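 Further: sulforhodamine B total protein stain as relative cell number at 560 nm; sub-confluent cells exposed 48 h before staining; fitted both ways against DMSO so gain or loss of cell number.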 Conditions: primary human coronary artery smooth muscle cells.
Read-out in test [18]: Monokine induced gamma interferon (MIG), CXCL9 (gene 4283)
As to the kind of experiment: BSK_CASM3C_MIG: BioMAP Diversity Plus: CASM3C Assay for Monokine induced gamma interferon (MIG) Biomarker Activity (AID 2283048). To be noted: primary human coronary artery smooth muscle cells; actives raise or lower the signal.

Read-out in test [19]: serum amyloid A (SAA), SAA1 (gene 6288)
The test can be described thus: BSK_CASM3C_SAA: BioMAP Diversity Plus: CASM3C Assay for serum amyloid A (SAA) Biomarker Activity (AID 2283049).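 Further: SAA protein level quantified by ELISA.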 Conditions: primary human coronary artery smooth muscle cells; actives raise or lower the signal.

Test [20] can be described thus: BSK_CASM3C_SRB: Viability Assessment in the BioMAP Diversity Plus: CASM3C Assay (AID 2283050).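 Further: total protein by SRB staining as cytotoxicity measure in parallel cultures.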 To be noted: primary human coronary artery smooth muscle cells.

For orientation: AC50 means the concentration giving half of the maximal activity seen. `CC#Cc1cc(C)nc(Nc2ccccc2)n1`: the outcome in test [1], in test [2], in test [4], in [5], in [6] and in test [7] was inactive. Also, the result in [8], in test [9], in test [10], in test [11], in test [12] and in test [13] was inactive. In addition, the result in test [14], in test [15], in test [16], in test [17], in test [18] and in test [19] was inactive. Moreover, the result in [20] was inactive. In [3], the AC50 was 18.1 µM (active).

As to `CN(C)c1nc(=O)n(C2CCCCC2)c(=O)n1C`, the outcome in test [1], in [2], in [3], in test [4], in [5] and in test [6] was inactive. The outcome in [7], in [8], in test [9], in [10], in [11] and in test [12] was inactive. In addition, the outcome in test [13], in test [14], in [15], in test [16], in test [17] and in [18] was inactive. For the same compound, the outcome in [19] and in [20] was inactive.

As to `Cc1ccccc1O`, the outcome in test [1], in test [2], in test [3], in test [4], in test [5] and in test [6] was inactive. Also, the result in test [7], in test [8], in test [9], in [10], in [11] and in [12] was inactive. Further, the result in test [13], in [14], in [15], in [16], in test [17] and in test [18] was inactive. Besides, the result in test [19] and in test [20] was inactive.

With `CCCN(CCC)N=O`, the result in test [1], in [2], in test [3], in test [4], in [5] and in [6] was inactive. Moreover, the outcome in test [7], in test [8], in [9], in test [10], in test [11] and in [12] was inactive. Besides, the outcome in test [14], in [15], in test [16], in test [17], in test [18] and in test [19] was inactive. Further, in [20], the outcome was inactive.

Turning to `CCC(=O)O[C@H]1CC[C@H]2[C@@H]3CCC4=CC(=O)CC[C@]4(C)[C@H]3CC[C@]12C`, the AC50 in test [1] is 28 µM (active); in [2], 32.9 µM (active); in test [3], 37.4 µM (active); in test [17], 20 µM (active). The result in test [4], in test [5], in test [6], in [7], in test [8] and in test [9] was inactive. For the same compound, the result in test [11], in test [12], in [13], in test [14], in test [15] and in test [16] was inactive. For the same compound, the result in [18], in [19] and in test [20] was inactive.
